The list is not random: actives were taken first. Their share in the collection is about 8%.
Marburg entry – inhibitors of Marburg virus binding or entry into cells; Marburg virus pseudotype entry/binding inhibition, cell-based; 6.5% of 18,000 active; Potency, µM (doses to about 49.2 µM), without a hit: at the highest dose activity change, negative = inhibition, most hits filed as inhibitors; AID 720532
Lassa entry – Lassa virus entry inhibition; 4.1% of 18,000 active; AID 720533; Potency, µM (series often up to 49.2 µM), inactives show at the highest dose activity change, negative = inhibition, usual class: inhibitors; Lassa virus pseudotyped entry inhibition, cell-based qHTS
Starred values were filed as active, the others as inactive; u = inconclusive; x = not tested or not shown; ! = not active in a repeat; [ ] = remark or other dose. Calls come from the whole dose curve; tested in HEK293 cells. % is set by controls: 0 for no effect and ±100 for the full control effect; potency is the fitted concentration of half-maximal effect.

SMILES	Marburg entry	Lassa entry
CC1(C)CN(C2CCCCC2)C(=O)[C@@H]1CC(=O)Nc1ccc(Br)cc1	9%	-28%
CCCCN1CC(COCc2ccccc2)Oc2cccc(Oc3ccccc3)c2S1(=O)=O (configuration not stated)	-42%	4µM*
COc1ccc(-c2oc3ccccc3c(=O)c2O)cc1OC	8%	4%
COc1ccc2c3c([nH]c2c1)C(C)=NCC3	u	-7%
C[C@@H]1CC2CCCC2[C@]2(O1)C(=O)Nc1ccccc12 (some centres not stated)	-4%[8.59 µM]	26%[8.59 µM]
COC(=O)C1(C(=O)OC)C/C=C\Cc2ccccc2[C@@H]1C[N+](=O)[O-]	-4%	0.25µM*!
C=C=CCCN1C(=O)NC(c2ccccc2)C(C(=O)OC)=C1C (configuration not stated)	-18%[8.59 µM]	5%[8.59 µM]
CCCCCCCCCCCCCC[N+](C)(C)Cc1ccccc1	u	28µM*
CCCCC[C@H](O)CC(=O)CCc1ccc(O)c(OC)c1	1%	-9%
COP(=O)(OC)[C@@H](O)C(Cl)(Cl)Cl	10%[17.8 µM]	4µM*
O=C(CCN1CCN(CCO)CC1)N1c2ccccc2Sc2ccc(C(F)(F)F)cc21	u	-15%
O=C(CCCN1CCC(O)(c2ccc(Cl)cc2)CC1)c1ccc(F)cc1	13µM*	u
COC(=O)c1cc(C(=O)OC)n2c(C)cc3ccccc3c12	13%[8.59 µM]	-11%[8.59 µM]
CC(=O)C1=C(C)N(Cc2ccccc2)C(=O)NC1c1ccco1 (configuration not stated)	2%[8.59 µM]	x
CCN1C(=NCCCCO)N[C@@H](CCc2ccccc2)[C@H](C(=O)OC)[C@H]1C	9%[8.59 µM]	-8%[8.59 µM]
CCCCCCCCCCCCCCCC[n+]1ccccc1	13µM*	22µM*
O=C1C=CC2=C3c4cc(O)c(O)cc4CC3(O)COC2=C1O (configuration not stated)	3.2µM*	-16%
Cc1cccc(Nc2ncc(-c3ccccc3)o2)c1	-19%	x
CC(C)(C)c1ccc(C(=O)CCCN2CCC(OC(c3ccccc3)c3ccccc3)CC2)cc1	-67%	8.9µM*
O=C(CCCN1CCC2(CC1)C(=O)N(Cc1cccc(F)c1)CN2c1ccccc1)c1ccc(F)cc1	8.9µM*	16µM*
CC(C)OC(=O)c1cn(Cc2c(F)cccc2F)c2sc(-c3ccc(NC(=O)C(C)C)cc3)c(CN(C)Cc3ccccc3)c2c1=O	2.5µM*	16µM*
C=C[C@@H]1C[C@@H](C=C)OP(=O)(O[C@@H](C=C)[C@@H](C)C(=O)OC)O1 (some centres not stated)	-24%	9%
COC(=O)N[C@@H](c1ccc(Cl)cc1)C(C(C)=O)C(=O)OC (some centres not stated)	13%[8.59 µM]	1%[8.59 µM]
COc1cc(N)c(Cl)cc1C(=O)OCCN1CCCCC1	-17%	5%
O=C(NC[C@@H]1CCCN2CCCC[C@H]12)c1cnn(-c2nccc(-c3cc4ccccc4o3)n2)c1C1CC1	11µM*	u
SMILES	Marburg entry	Lassa entry
NC(=O)c1sc(-n2cnc3ccccc32)cc1OCc1ccccc1Br	16µM*	x
CC(CCC(=O)OC[C@H]1O[C@H](C#Cc2ccccc2)C=C[C@H]1Oc1ccc(C)cc1)=NOC[C@@H](O)[C@H]1O[C@@H]2OC(C)(C)O[C@H]2[C@@H]1O	-2%[8.59 µM]	x
COc1ccc2c(c1)[C@@]1(OCCC=C[C@@H]1C)C(=O)N2Cc1ccc(F)cc1	28%[8.59 µM]	40%[8.59 µM]
CN(C)CCC(c1ccccc1)c1ccccn1 (configuration not stated)	u	-12%
C[C@@H]1CC[C@H]2C(=O)N(CC3CCCCC3)C[C@H](O)CN2[C@@H]1c1ccc(Br)cc1	u	-24%[8.59 µM]
COC(=O)[C@H](CC(C)C)NC(=O)c1ccc(NC[C@@H](N)CS)cc1-c1cccc2ccccc12	11µM*	11µM*
CC[C@H](C)[C@H]1O[C@]2(CC[C@@H]1C)C[C@@H]1C[C@@H](C/C=C(\C)[C@@H](O[C@H]3C[C@H](OC)[C@@H](O[C@H]4C[C@H](OC)[C@@H](O)[C@H](C)O4)[C@H](C)O3)[C@@H](C)/C=C/C=C3\CO[C@@H]4[C@H](O)C(C)=C[C@@H](C(=O)O1)[C@]34O)O2	u	14µM*
CCOC(=O)CN1C(=O)[C@@]2(CC(C)=CC[C@@H](COc3ccccc3)O2)c2c(Br)cccc21	-35%[8.59 µM]	-28%[8.59 µM]
